Common to all, as to assay: DAPPL (digital affinity profiling via proximity ligation, sequencing); 10 mM Tris-HCl pH 7.5, 50 mM NaCl, 1 mM DTT, 4% glycerol, room temperature, 30 min; GST-TFs on glutathione beads, 16-mer random dsDNA library, 0.1% formaldehyde crosslink after washing; high values mean tight binding
One test concerns the target T1, FLI1 (Homo sapiens, UniProt Q01543 1-452).
T1 sequence: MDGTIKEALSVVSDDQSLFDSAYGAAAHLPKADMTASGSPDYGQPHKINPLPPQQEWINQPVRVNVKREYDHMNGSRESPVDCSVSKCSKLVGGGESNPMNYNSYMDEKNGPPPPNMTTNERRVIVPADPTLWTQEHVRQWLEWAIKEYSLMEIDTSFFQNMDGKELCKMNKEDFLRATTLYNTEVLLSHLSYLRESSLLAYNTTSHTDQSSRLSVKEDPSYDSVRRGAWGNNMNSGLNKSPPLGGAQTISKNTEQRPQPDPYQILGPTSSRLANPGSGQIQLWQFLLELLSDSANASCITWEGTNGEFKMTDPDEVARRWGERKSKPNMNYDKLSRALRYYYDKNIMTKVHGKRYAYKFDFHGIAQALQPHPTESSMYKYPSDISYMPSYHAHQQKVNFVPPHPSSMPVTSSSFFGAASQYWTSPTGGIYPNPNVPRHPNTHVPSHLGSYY
As to conditions: protein: recombinant; tags: N-terminal GST; dsDNA, one strand shown. The method in brief: (§1)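 Sequencing on an Illumina NextSeq500 followed washing, crosslinking with 0.1% formaldehyde, proximity ligation (BsaI/T4 ligase, 1 h, 37 °C) and PCR amplification of pools that had been incubated for 30 min at room temperature with 200 nmole of a random double-stranded 16-mer DNA library in Tris/NaCl/DTT/glycerol buffer. Each pool held DNA-barcoded human transcription factors, expressed in yeast as GST fusions and captured on glutathione beads, plus a tag-only sample. Binding signal is a hexamer's read frequency for a factor divided by its frequency in the tag-only sample.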

A further test has as its target T2, ELK1 (Homo sapiens, UniProt P19419 1-428).
T2 sequence: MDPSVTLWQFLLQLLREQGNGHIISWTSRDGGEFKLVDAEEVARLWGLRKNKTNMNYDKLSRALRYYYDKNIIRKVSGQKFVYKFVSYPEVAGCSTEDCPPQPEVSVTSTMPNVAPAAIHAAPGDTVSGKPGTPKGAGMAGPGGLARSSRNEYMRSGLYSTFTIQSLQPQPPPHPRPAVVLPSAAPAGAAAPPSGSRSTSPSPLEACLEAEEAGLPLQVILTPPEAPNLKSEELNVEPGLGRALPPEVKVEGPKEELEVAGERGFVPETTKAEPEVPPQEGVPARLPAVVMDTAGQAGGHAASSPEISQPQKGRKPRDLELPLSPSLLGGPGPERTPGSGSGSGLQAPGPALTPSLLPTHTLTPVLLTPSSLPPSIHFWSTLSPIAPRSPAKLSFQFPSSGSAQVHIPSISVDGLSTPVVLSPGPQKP
To be noted: protein: recombinant; tags: N-terminal GST; dsDNA, one strand shown. The method in brief:
as §1

In the next test the target is T3, GABPA (Homo sapiens, UniProt Q06546 1-454).
T3 sequence: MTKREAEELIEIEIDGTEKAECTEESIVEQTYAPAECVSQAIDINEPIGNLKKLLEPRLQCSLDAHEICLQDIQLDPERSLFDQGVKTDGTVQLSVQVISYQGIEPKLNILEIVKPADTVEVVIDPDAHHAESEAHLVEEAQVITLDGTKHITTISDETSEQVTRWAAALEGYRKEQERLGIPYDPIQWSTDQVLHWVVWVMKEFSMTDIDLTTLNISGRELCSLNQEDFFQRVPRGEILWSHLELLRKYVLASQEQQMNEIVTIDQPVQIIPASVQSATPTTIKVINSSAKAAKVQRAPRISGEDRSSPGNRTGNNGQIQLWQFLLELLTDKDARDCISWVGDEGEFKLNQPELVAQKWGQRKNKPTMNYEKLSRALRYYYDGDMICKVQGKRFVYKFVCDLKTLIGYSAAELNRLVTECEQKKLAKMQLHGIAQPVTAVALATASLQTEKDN
As to conditions: protein: recombinant; tags: N-terminal GST; dsDNA, one strand shown. A digest of the protocol: as §1

The next test deals with T4, ERG (Homo sapiens, UniProt P11308 1-479).
T4 sequence: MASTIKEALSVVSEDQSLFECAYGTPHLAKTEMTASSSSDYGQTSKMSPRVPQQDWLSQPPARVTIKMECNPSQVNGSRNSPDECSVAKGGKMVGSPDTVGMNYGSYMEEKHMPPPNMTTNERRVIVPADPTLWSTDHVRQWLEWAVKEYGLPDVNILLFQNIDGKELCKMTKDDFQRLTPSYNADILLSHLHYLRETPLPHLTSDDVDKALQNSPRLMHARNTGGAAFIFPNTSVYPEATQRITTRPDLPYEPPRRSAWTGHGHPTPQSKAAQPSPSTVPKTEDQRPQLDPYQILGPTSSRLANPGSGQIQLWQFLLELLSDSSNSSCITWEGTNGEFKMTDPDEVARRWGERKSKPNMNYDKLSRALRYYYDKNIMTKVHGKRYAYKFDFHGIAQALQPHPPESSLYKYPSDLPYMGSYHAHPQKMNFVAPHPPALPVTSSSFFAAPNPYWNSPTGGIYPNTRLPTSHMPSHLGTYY
To be noted: protein: recombinant; tags: N-terminal GST; dsDNA, one strand shown. The method in brief: as §1

In the next test the target is ELF1 (Homo sapiens, UniProt P32519 1-619). To be noted: protein: recombinant; tags: N-terminal GST; dsDNA, one strand shown. A digest of the protocol:
as §1

For the next test, the target named is T5, EHF (Homo sapiens, UniProt Q9NZC4 1-300).
T5 sequence: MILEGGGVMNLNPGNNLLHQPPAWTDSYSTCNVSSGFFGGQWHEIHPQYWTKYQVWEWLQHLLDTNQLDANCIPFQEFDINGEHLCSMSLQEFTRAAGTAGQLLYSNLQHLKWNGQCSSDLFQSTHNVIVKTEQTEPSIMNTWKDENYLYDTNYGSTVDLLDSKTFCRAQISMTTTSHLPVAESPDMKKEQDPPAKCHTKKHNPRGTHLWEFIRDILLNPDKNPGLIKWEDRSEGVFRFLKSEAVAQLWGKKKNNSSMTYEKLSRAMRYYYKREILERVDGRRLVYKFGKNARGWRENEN
As to conditions: protein: recombinant; tags: N-terminal GST; dsDNA, one strand shown. The method in brief: as §1

A further test deals with SPI1 (Homo sapiens, UniProt P17947 1-270). As to conditions: protein: recombinant; tags: N-terminal GST; dsDNA, one strand shown. The method in brief:
as §1

A further test addresses T6, ELK3 (Homo sapiens, UniProt P41970 1-407).
T6 sequence: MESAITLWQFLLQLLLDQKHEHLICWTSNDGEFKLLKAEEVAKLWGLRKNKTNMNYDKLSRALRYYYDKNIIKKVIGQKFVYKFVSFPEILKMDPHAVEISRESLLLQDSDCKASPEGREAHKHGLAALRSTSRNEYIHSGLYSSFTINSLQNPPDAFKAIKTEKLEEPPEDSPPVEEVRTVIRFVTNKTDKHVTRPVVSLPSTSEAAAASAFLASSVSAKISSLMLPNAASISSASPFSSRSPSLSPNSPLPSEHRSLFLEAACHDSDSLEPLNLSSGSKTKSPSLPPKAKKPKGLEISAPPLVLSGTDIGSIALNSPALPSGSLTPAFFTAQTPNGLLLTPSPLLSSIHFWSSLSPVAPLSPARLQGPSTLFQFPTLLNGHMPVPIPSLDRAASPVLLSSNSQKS
As to conditions: protein: recombinant; tags: N-terminal GST; dsDNA, one strand shown. The method in brief: as §1

The next test deals with T7, FEV (Homo sapiens, UniProt Q99581 1-238).
T7 sequence: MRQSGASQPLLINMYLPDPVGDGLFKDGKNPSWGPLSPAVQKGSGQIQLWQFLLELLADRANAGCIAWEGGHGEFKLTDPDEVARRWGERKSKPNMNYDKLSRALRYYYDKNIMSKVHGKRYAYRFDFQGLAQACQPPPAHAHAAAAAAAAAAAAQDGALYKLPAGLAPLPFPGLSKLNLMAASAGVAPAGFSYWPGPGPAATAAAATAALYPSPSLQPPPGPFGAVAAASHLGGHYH
To be noted: protein: recombinant; tags: N-terminal GST; dsDNA, one strand shown. The method in brief:
as §1

For another test, the target named is ETV5 (Homo sapiens, UniProt P41161 1-510). To be noted: protein: recombinant; tags: N-terminal GST; dsDNA, one strand shown. The method in brief:
as §1

The next test deals with HSF1 (Homo sapiens, UniProt Q00613 1-529). To be noted: protein: recombinant; tags: N-terminal GST; chain copies: 3; dsDNA, one strand shown. The method in brief: as §1
Chain of HSF1 (Q00613 whole entry): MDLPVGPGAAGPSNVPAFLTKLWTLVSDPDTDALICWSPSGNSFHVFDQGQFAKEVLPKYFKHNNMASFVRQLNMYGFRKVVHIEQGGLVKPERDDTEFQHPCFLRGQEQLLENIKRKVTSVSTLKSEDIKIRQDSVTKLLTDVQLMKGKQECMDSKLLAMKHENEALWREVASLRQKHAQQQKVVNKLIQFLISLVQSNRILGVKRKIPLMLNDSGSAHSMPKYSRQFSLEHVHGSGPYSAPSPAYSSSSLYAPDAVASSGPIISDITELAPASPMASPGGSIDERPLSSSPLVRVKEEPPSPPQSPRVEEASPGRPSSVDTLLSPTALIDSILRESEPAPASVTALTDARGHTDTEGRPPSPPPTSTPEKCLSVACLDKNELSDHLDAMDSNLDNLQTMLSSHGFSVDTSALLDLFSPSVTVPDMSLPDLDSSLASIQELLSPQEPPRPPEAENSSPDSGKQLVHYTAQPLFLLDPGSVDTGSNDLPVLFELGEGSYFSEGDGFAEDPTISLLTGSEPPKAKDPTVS
The next test has as its target T8, SPIC (Homo sapiens, UniProt Q8N5J4 1-248).
T8 sequence: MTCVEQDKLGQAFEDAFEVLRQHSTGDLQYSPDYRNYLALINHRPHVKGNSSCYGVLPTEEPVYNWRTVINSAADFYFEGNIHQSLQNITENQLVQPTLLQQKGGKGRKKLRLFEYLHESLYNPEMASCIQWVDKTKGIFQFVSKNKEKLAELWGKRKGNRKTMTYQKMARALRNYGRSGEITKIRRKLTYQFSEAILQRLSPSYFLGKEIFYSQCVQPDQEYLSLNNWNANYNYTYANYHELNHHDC
To be noted: protein: recombinant; tags: N-terminal GST; dsDNA, one strand shown. A digest of the protocol:
as §1

In another test the target is ELF4 (Homo sapiens, UniProt Q99607 1-663). To be noted: protein: recombinant; tags: N-terminal GST; dsDNA, one strand shown. A digest of the protocol:
as §1

Another test deals with T9, ELK4 (Homo sapiens, UniProt P28324-2 1-405).
T9 sequence: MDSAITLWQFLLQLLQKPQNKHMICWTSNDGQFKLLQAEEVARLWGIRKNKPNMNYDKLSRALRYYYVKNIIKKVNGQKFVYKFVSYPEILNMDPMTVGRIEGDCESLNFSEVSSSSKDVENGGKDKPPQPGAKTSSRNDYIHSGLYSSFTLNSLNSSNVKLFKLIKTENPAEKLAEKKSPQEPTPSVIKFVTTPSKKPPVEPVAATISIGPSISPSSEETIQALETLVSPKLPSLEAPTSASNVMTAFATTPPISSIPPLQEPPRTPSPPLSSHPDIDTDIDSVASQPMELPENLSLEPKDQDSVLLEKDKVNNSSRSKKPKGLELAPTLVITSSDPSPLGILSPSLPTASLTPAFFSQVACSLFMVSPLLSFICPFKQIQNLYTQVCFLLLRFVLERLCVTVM
To be noted: protein: recombinant; tags: N-terminal GST; dsDNA, one strand shown. The method in brief:
as §1

In another test the target is T10, ETV2 (Homo sapiens, UniProt O00321 1-342).
T10 sequence: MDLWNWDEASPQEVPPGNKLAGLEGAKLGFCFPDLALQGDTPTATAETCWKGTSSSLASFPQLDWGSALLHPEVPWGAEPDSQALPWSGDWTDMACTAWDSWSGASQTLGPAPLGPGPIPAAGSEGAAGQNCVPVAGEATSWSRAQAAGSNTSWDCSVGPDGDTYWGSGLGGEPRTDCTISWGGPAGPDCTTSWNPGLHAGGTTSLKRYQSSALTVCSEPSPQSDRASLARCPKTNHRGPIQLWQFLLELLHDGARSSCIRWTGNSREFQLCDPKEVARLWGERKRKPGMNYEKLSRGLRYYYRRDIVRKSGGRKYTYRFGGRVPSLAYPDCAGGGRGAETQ
To be noted: protein: recombinant; tags: N-terminal GST; dsDNA, one strand shown. A digest of the protocol:
as §1

The next test addresses T11, ELF3 (Homo sapiens, UniProt P78545 1-371).
T11 sequence: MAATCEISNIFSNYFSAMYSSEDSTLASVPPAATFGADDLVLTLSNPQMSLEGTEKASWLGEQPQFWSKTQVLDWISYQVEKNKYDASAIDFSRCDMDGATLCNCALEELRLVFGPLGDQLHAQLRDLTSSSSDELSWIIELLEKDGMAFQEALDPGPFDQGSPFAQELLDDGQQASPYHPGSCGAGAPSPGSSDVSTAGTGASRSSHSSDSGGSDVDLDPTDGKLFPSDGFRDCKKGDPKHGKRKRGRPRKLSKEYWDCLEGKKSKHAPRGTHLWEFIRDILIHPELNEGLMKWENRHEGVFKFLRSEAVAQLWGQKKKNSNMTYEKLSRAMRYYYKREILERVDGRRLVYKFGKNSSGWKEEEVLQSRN
As to conditions: protein: recombinant; tags: N-terminal GST; dsDNA, one strand shown. The method in brief: as §1

For a further test, the target named is CRX (Homo sapiens, UniProt O43186 1-299). To be noted: protein: recombinant; tags: N-terminal GST; dsDNA, one strand shown. A digest of the protocol: as §1
Chain of CRX (O43186 whole entry): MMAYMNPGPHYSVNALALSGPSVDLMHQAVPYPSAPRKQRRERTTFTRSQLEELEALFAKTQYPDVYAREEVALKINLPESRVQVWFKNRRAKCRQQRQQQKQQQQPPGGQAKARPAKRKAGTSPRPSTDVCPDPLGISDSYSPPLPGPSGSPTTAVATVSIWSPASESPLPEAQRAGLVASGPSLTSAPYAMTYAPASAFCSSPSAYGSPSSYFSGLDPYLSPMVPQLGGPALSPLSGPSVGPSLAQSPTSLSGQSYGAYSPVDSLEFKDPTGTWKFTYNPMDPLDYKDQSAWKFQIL
A further test has as its target ETV1 (Homo sapiens, UniProt P50549 1-477). To be noted: protein: recombinant; tags: N-terminal GST; dsDNA, one strand shown. A digest of the protocol:
as §1

Chain of ETV1 (P50549 whole entry): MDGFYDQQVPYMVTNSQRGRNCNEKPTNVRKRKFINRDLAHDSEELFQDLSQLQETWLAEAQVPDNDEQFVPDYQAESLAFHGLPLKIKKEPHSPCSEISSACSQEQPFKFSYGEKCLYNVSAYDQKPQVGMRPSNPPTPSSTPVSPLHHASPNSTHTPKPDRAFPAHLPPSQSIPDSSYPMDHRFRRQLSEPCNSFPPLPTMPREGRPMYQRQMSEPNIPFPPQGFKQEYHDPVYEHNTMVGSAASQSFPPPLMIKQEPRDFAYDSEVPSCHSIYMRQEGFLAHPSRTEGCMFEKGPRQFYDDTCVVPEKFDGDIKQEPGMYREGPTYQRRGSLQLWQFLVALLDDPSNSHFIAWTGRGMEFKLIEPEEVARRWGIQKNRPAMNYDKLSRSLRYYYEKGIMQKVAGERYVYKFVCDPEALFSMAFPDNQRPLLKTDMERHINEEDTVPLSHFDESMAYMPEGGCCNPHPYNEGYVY
Chain of ELF1 (P32519 whole entry): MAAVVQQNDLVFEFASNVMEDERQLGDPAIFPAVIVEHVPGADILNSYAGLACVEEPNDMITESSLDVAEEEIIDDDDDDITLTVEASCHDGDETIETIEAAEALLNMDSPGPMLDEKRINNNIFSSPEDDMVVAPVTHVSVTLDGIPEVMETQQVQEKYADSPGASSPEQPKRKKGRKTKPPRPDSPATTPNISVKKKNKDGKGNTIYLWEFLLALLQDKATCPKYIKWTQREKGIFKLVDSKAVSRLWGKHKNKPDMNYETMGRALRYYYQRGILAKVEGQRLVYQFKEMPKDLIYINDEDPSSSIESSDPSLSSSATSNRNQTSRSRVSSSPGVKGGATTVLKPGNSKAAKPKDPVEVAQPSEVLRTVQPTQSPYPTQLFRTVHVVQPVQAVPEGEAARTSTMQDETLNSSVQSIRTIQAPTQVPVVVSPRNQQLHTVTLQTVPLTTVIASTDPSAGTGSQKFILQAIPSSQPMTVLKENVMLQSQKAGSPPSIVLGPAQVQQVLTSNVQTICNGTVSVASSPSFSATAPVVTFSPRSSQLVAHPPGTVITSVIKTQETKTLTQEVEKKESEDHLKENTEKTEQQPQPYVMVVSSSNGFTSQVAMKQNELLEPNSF
Chain of ELF4 (Q99607 whole entry): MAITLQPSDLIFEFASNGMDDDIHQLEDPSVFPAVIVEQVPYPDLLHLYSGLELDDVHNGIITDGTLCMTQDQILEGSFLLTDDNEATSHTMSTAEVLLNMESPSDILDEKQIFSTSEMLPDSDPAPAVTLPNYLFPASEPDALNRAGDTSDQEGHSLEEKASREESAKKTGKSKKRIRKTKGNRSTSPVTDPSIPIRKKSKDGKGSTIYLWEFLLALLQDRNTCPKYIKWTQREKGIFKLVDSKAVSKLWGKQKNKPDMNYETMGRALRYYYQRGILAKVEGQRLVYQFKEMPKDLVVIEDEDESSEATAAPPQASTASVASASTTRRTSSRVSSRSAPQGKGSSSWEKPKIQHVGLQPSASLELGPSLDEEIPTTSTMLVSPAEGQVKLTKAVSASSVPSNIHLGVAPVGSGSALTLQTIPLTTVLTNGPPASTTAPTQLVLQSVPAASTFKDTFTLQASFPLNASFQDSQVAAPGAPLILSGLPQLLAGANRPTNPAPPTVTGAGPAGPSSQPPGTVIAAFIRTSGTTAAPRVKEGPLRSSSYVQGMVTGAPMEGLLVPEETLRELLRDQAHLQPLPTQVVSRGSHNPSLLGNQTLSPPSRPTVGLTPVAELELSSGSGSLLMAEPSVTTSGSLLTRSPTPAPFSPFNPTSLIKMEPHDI
Chain of ETV5 (P41161 whole entry): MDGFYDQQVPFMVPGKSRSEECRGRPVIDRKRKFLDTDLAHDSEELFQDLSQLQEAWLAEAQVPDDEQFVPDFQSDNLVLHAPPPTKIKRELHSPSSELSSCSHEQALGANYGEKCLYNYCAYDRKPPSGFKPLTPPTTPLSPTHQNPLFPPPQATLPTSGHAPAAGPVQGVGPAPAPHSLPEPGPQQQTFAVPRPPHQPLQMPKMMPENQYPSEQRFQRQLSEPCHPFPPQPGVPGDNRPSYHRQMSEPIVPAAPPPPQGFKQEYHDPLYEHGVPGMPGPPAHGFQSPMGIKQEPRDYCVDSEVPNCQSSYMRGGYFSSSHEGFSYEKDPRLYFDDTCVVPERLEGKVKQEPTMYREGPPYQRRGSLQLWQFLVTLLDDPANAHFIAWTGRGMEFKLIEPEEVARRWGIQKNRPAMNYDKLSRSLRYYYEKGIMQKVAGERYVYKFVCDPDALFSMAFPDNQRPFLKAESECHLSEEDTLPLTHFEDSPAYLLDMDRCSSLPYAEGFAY

TTACTG: the binding signal in the test with FLI1 was 1.11 fold enrichment (6-mer frequency, TF over GST control); with ELK1, 1.12 fold enrichment (6-mer frequency, TF over GST control); with GABPA it was 1.08 fold enrichment (6-mer frequency, TF over GST control); with ERG, 1.14 fold enrichment (6-mer frequency, TF over GST control); with ELF1, 1.09 fold enrichment (6-mer frequency, TF over GST control); in the test with EHF, 1.18 fold enrichment (6-mer frequency, TF over GST control). In addition, the binding signal in the test with SPI1 is 1.05 fold enrichment (6-mer frequency, TF over GST control); in the test with ELK3, 1.03 fold enrichment (6-mer frequency, TF over GST control); with FEV it was 1.04 fold enrichment (6-mer frequency, TF over GST control); with ETV5, 1.15 fold enrichment (6-mer frequency, TF over GST control); with HSF1, 1.52 fold enrichment (6-mer frequency, TF over GST control); with SPIC, 1.18 fold enrichment (6-mer frequency, TF over GST control). The binding signal is 1.11 fold enrichment (6-mer frequency, TF over GST control) with ELF4; 1.16 fold enrichment (6-mer frequency, TF over GST control) with ELK4; 1.12 fold enrichment (6-mer frequency, TF over GST control) with ETV2; 1.21 fold enrichment (6-mer frequency, TF over GST control) with ELF3; 1.84 fold enrichment (6-mer frequency, TF over GST control) in the test with CRX; 1.01 fold enrichment (6-mer frequency, TF over GST control) in the test with ETV1.

The values are drawn from paper PMC7862700, “An all-to-all approach to the identification of sequence-specific readers for epigenetic DNA modifications on cytosine”.
